Source: PubChem (National Center for Advancing Translational Sciences (NCATS))
RXFP1 agonist: qHTS Assay for Agonists of the Relaxin Receptor RXFP1 | AID 2676, 2010 | Potency, µM (doses to about 57.5 µM), inactives show top-dose activation, actives largely listed as activators | Relaxin receptor 1 (Homo sapiens), Q9HBX9 | actives 0.3% (n = 370,000) | HEK293T-RXFP1 cAMP TR-FRET, 30 min; response scale: percent of porcine relaxin response, buffer zero; active = well fitted activation curve with a large enough effect; inconclusive = small, poorly fitted or top-dose-only effect; also: potency is read from the fitted curve at half-maximal effect; % is scaled to controls: 0 for no effect and ±100 for the full control effect; nearly all actives have a fitted effect of over 60% in size
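HEK293 cells stably expressing RXFP1, treated 30 min at 37C with compounds plus PDE4 inhibitor Ro 20174; cAMP measured by HTRF TR-FRET. Normalized to buffer and 29 nM porcine relaxin; EC50 by Hill fit.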
gsp antag: qHTS for Antagonists of gsp, the Etiologic Mutation Responsible for Fibrous Dysplasia/McCune-Albright Syndrome: qHTS. gsp-mutant cells, cAMP HTRF, 30 min. Potency, µM (top dose mostly 76.9 µM), for inactives: top-dose activity change, negative = inhibition, usual class: inhibitors. actives 0.4% (n = 340,000). AID 624288, 2012; calls by dose curve; cell line not stated here;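 also: intracellular cAMP measured with PDE inhibitor Ro 20-1724 present during compound exposure; potency is read from the fitted curve at half-maximal effect; % is scaled to controls: 0 for no effect and ±100 for the full control effect; nearly all actives have a fitted effect of over 65% in size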
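HTRF cAMP measurement after 30 min RT detection following 30 min, 37C compound treatment alongside […] (added as 300 uM solution) in G418-selected cells seeded at 2000/well and grown 16–24 h.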
RXFP1 antagonist: qHTS Assay for Antagonists of the Relaxin Receptor RXFP1 | Relaxin receptor 1 (Homo sapiens), Q9HBX9 | HEK293-RXFP1, relaxin-stimulated cAMP HTRF, 30 min; stronger effect = lower value | activity change, negative = inhibition, % at 57.5 µM | actives 0.59% (n = 350,000);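 active = activity change of -60% or lower, but not beyond a set lower limit; inconclusive = change between -60% and -40%, or beyond the set limit; inactive = change above -40%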; also: % is scaled to controls: 0 for no effect and ±100 for the full control effect
pAkt inh: HTS Assay for Inhibitors of Akt Phophorylation: Primary Screen | actives 0.32% (n = 360,000) | Neuro2A IGF-stimulated pAkt S473 HTRF, 20 min; stronger effect = lower value | activity change, % for hits at 50 µM; in the data active = activity change below about -80%; inconclusive = mostly about -51% to -80%; also: % is scaled to controls: 0 for no effect and ±100 for the full control effect
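Single-point screen (50 µM final compound) in Neuro2A cells stimulated 20 min with 6 nM IGF at 37 deg C. After lysis, Ser473-phosphorylated Akt read by HTRF (ex 330 nm, em 615/665 nm) as the 665/615 ratio.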
gsp agonist: qHTS for Agonist of gsp, the Etiologic Mutation Responsible for Fibrous Dysplasia/McCune-Albright Syndrome: qHTS; actives 0.13% (n = 340,000); AID 624287, 2012; Potency, µM (highest dose often 76.9 µM), for inactives: at the top dose activation (cAMP increase), most hits filed as activators; gsp mutant cells, cAMP HTRF, 30 min; active = well fitted activation curve with a large enough effect; inconclusive = small, poorly fitted or top-dose-only effect, or another doubt; inactive = no such curve, though single readings can be large or run the other way; cell line not stated here;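 also: phosphodiesterase inhibitor Ro 20-1724 added with compounds to block cAMP breakdown; potency is read from the fitted curve at half-maximal effect; nearly all actives have a fitted effect of over 60% in size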
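Cells stably selected in G418 were plated at 2000/well, grown 16-24 hr, then given compounds in DMSO with the PDE inhibitor […] (300 uM solution added) for 30 min at 37C; cAMP was read by HTRF.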
Starred values were filed as active, the others as inactive; i = inactive; ? = inconclusive; / = no result given; [ ] = remark or other dose. A selection: hits, their analogues and other compounds. The true share with any hit is near 1.2%.

SMILES	RXFP1 agonist	gsp antag	RXFP1 antagonist	pAkt inh	gsp agonist
CCCC(=O)Nc1cccc(OCc2cc(=O)n3cccc(C)c3n2)c1	1%	/	0	/	/
O=c1[nH]cnc2c1c(-c1ccccc1)cn2-c1cccc(Cl)c1	3%	-4%	-112*	/	14%
CCCC1(c2ccccc2)NC(=O)N(CC(=O)Nc2sc(-c3ccccc3)cc2C(=O)OCC)C1=O (configuration not stated)	28µM*	19%	-7	i	-93%
O=C1c2cccc3c(N4CCCCC4)ccc(c23)C(=O)N1c1cccc(O)c1	8%	-39%	-25	i	11%[15.4 µM]
CC1(C(=O)OCC(=O)Nc2nc(-c3ccc(F)c(F)c3)cs2)CC1(Cl)Cl (configuration not stated)	-3%	50µM*	?	i	-31%
N#Cc1cc2c(nc1SCc1ccccc1)CCCCC2	3%	-7%	-8	i	15%
Cc1ccccc1OCCC(=O)OCC(=O)c1c(N)n(CC(C)C)c(=O)n(C)c1=O	/	32µM*	-10	i	-2%[15.4 µM]
O=C(CN1CCNCC1)NC1CCCCC1	/	/	12	/	/
CCc1ccc2nc(N(Cc3cccnc3)C(=O)Cc3ccccc3)sc2c1	3%	/	-9	/	/
COc1ccccc1/C=C(\C#N)c1nc(-c2cc3ccccc3oc2=O)cs1	2%	/	-6	/	/
O=C(CC(=O)c1cc(Cl)ccc1O)c1ccccc1	1%	?	-20	i	26%
CCc1ccc(CNC(=O)C2CCN(C(=O)N3CC(CC)Oc4ccc(C)cc43)CC2)cc1 (configuration not stated)	-1%	/	-68*	/	/
CO[C@@H]1[C@@H](OC2OC(C)C(OC3CC(C)(O)C(O)C(C)O3)C(N(C)C)C2O)[C@@H](CC=O)C[C@@H](C)[C@@H](OC2CCC(N(C)C)C(C)O2)/C=C/C=C/C[C@@H](C)OC(=O)C[C@H]1OC(C)=O (some centres not stated)	/	/	-9	/	/
COc1cc(C(C)=O)ccc1OCC(=O)Nc1ccc2nc(C)sc2c1	?	6%	1	i	?
Cc1nnc(NC(=O)c2nc(S(=O)(=O)Cc3ccccc3C)ncc2Cl)s1	0%	?	6	i	11%
CCCn1c(=O)c2sccc2n2c(CCCC(=O)N3CCN(c4ccccc4OC)CC3)nnc12	15%	/	-4	/	/
CCN1C(=NCc2cc(OC)c(OC)c(OC)c2)N[C@@H](c2cccc(F)c2)C(C(=O)OC)=C1C	0%	/	/	/	/
CN1/C(=C/C(=O)c2nc(S(C)(=O)=O)ncc2Cl)C(C)(C)c2ccccc21	3%	-28%	-69*	i	-11%
CN(C)S(=O)(=O)N1CCC(Oc2cccc(C(=O)NC3CCCCC3)c2)CC1	2%	?	12	i	8%
CC(C)OC(=O)c1ccc(NCc2cc(O)ccc2O)cc1	/	2%	-63*	i	-29%
CN1CCN(S(=O)(=O)c2cccc(S(=O)(=O)c3ccc(Cl)c(Cl)c3)c2)CC1	-1%	-1%[15.4 µM]	1	-108%*	23%
Cc1ccn2c(Nc3c(C)cccc3C)c(-c3ccc(Cl)s3)nc2c1	0%	/	-9	/	/
N/C(=N\OC(=O)COc1ccc(Br)cc1Cl)c1ccccn1	2%	-7%	11	i	23%
ON=Cc1cccn1-c1ccccc1	0%	6%	0	i	-18%
Cc1ccc(S(=O)(=O)N2CCOCC2)cc1NC(=O)c1cc([N+](=O)[O-])ccc1N1CCOCC1	12%	7%	-7	i	11µM*
SMILES	RXFP1 agonist	gsp antag	RXFP1 antagonist	pAkt inh	gsp agonist
O=c1c2c(-c3ccc([N+](=O)[O-])cc3)csc2nc2n1CCC2	?	10%	11	i	22µM*
O=C(CSc1n[nH]c(-c2ccccc2Cl)n1)N1CCN(c2ccccc2)CC1	2%	/	-19	/	/
COc1ccc(C(=O)Nc2nc3ccc(S(C)(=O)=O)cc3s2)cc1	?	23%	5	-85%*	?
O=C(CSc1nc2c(sc3ccccc32)c(=O)n1CCCC(=O)NC1CCCC1)Nc1ccc(F)cc1	1%	/	14	/	/
Cc1ccc(S(=O)(=O)N2CCN(C(=O)CN3C(=O)NC4(CCCCC4)C3=O)CC2)c(C)c1	1%	9%	-61*	i	8%[15.4 µM]
COc1ccc(-c2nc3ccccc3c(=O)o2)cc1OC	13%	-22%	10	-119%*	-2%
COc1ccccc1N1CCN(S(=O)(=O)/C=C/c2ccccc2)CC1	0%	-6%	-7	-126%*	-7%
CCOCCn1ccc2c(OCC(=O)Nc3cc(OC)ccc3OC)cccc2c1=O	2%	16µM*	-2	i	9%[15.4 µM]
O=C(Nc1ccc(N2CCN(C(=O)c3ccccc3)CC2)cc1)c1ccc(Br)o1	-1%	?	-21	i	-51%
CCCCCCCC/C=C/C(=O)O	/	/	-22	/	/
COc1cc(NC(=O)CSc2ncc(S(=O)(=O)c3ccc(Br)cc3)c(=O)[nH]2)cc(OC)c1	2%	/	/	/	/
Cc1cc(C)n(-c2cc(C(C)(C)C)nc3c(-c4ccccc4)cnn23)n1	-1%	-27%	-80*	i	7%[15.4 µM]
O=C(O)c1cccc(-n2cccc2/C=N/O)c1	-1%	7%	-10	-109%*	19%
CCC(=O)OCCNc1cc(SCCC(=O)OC)c2nonc2c1[N+](=O)[O-]	1%	0%	-34	i	?
O=[N+]([O-])c1ccc(-c2nc3ccc([N+](=O)[O-])cc3[nH]2)cc1	15%	?	2	i	?
O=C(O)CCCC[P+](c1ccccc1)(c1ccccc1)c1ccccc1	/	/	4	/	/
N#C/C(=C\c1ccc([N+](=O)[O-])o1)C(=O)Nc1ccc(F)cc1	-1%	-11%	-68*	i	-13%[15.4 µM]
COc1cc(C(=O)NCC2CCCN2S(=O)(=O)c2cccs2)cc(OC)c1OC (configuration not stated)	1%	-2%	-82*	i	10%[15.4 µM]
COCCCOc1cc(C[C@@H](C[C@H](N)[C@@H](O)C[C@H](C(=O)NCC(C)(C)C(N)=O)C(C)C)C(C)C)ccc1OC	/	/	13	/	/
